For this test, the target named is Estrogen receptor (Homo sapiens) (UniProt P03372). The test is described as follows: ERalpha ligand binders by competition, primary screen, cell-based, Cos7 ERalpha-GFP, flow cytometry (AID 1211).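 Also: 0% = DMSO vehicle wells and 100% = no E2-Alexa633 signal left.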 Particulars: fluorescent ligand competition, stronger effect = higher value. Background: Flow cytometry measures light scatter and fluorescence of single cells or particles in a stream.

The structures appear in SMILES notation. Calls of active or inactive are those of the source. No rule for the calls is given here.

Sequence of Estrogen receptor (Homo sapiens) (P03372 whole entry, looked up): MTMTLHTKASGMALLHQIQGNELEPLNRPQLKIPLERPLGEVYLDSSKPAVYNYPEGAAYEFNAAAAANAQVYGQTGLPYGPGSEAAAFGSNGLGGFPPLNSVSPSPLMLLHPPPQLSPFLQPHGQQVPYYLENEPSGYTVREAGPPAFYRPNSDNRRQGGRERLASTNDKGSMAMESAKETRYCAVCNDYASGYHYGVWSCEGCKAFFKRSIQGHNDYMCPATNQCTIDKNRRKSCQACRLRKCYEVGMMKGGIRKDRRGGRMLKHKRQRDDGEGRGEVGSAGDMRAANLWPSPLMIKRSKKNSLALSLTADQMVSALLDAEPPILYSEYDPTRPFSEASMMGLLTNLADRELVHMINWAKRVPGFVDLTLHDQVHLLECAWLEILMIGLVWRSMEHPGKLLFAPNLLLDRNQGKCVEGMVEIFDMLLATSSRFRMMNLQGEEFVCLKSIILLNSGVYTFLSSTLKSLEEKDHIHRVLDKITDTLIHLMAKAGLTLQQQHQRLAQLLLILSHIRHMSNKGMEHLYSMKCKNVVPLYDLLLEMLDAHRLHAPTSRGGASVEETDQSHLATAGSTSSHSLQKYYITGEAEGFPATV

`CC(=O)c1ccc2c(c1)C1C(Cl)C(Sc3ccccc3[N+](=O)[O-])CC1C(C(=O)O)N2` (stereo not drawn): the inhibition of ligand binding (at 10 µM) is 0% (inactive).
`COc1ccc2[nH]cc(CCN=C(N)N)c2c1`: the inhibition of ligand binding (at 10 µM) was 1% (inactive).
On to `COc1ccc(C2(CN)CCCC2)cc1OC`, for which, where the note is “at 10 µM”, the inhibition of ligand binding is 2% (inactive).
On to `O=C(O)c1cccc2c1NC(C(=O)O)C1CC(Sc3ccccc3[N+](=O)[O-])C(Cl)C21` (stereo not drawn), for which the inhibition of ligand binding (at 10 µM) is 0% (inactive) and the inhibition of ligand binding (binding inhibition, at 0.1 µM) stood at 1%.
Consider `N=c1c[n+](CCc2ccc(O)cc2)[n-]o1`, for which the inhibition of ligand binding (at 10 µM) is 7% (inactive).
`COc1ccc(CC2NCCc3cc(OC)c(OC)cc32)cc1OC` (stereo not drawn): under “at 10 µM”, the inhibition of ligand binding was 7% (inactive).
Take `Cc1ccc(S(=O)(=O)Cc2ccc(C(=O)N3CCC4(CC3)OCCO4)o2)cc1`: the inhibition of ligand binding is, setting by setting: (at 10 µM) 31% (inactive); (binding inhibition, at 0.1 µM) 24%.
As for `CC(=O)c1ccc2c(c1)C1C(Cl)C(Sc3ccccc3[N+](=O)[O-])CC1C(c1ccccc1)N2` (stereo not drawn), the inhibition of ligand binding (at 10 µM) was 69% (active).
With `C[C@H]1CCC[C@@H](O)CCC/C=C/c2cc(O)cc(O)c2C(=O)O1`, the inhibition of ligand binding (at 10 µM) was 67% (active) and the inhibition of ligand binding (binding inhibition, at 0.1 µM) stood at 74%.
For the compound `COc1ccc(C2(CN)CCCC2)cc1`, the inhibition of ligand binding (at 10 µM) was 21% (inactive).
As to `COc1ccc(Cn2c(N)c(C(=O)NCc3ccco3)c3nc4ccccc4nc32)cc1`, the inhibition of ligand binding (at 10 µM) was 26% (inactive) and the inhibition of ligand binding (binding inhibition, at 0.1 µM) was found to be 45%.
Consider `O=C(O)c1cccc2c1NC(c1cccc([N+](=O)[O-])c1)C1CC(Sc3ccccc3[N+](=O)[O-])C(Cl)C21` (stereo not drawn), for which the inhibition of ligand binding (at 10 µM) was 62% (inactive).
On to `CCOc1ccccc1N1C(=O)NC(=O)C(CCc2ccncc2)(CCc2ccncc2)C1=O`, for which the inhibition of ligand binding by setting is: (at 10 µM) 59% (inactive); (binding inhibition, at 0.1 µM) 24%.
With `Cc1ccc2c(c1Cl)NC(C(=O)O)C1CC(Sc3ccccc3[N+](=O)[O-])C(Cl)C21` (stereo not drawn), the inhibition of ligand binding (at 10 µM) is 0% (inactive).
For `CCNCC1(c2ccc(OC)c(OC)c2)CCCC1`, where the note is “at 10 µM”, the inhibition of ligand binding was 17% (inactive).
As to `COc1cc2c(cc1OC)CC(C)(C)NC2`, the inhibition of ligand binding (at 10 µM) is 3% (inactive).
With `CC(=O)c1ccc2c(c1)C1C(Cl)C(Sc3ccccc3[N+](=O)[O-])CC1C(c1ccccc1[N+](=O)[O-])N2` (stereo not drawn), the inhibition of ligand binding was 79% (active) (at 10 µM) and 38% (binding inhibition, at 0.1 µM).
As for `O=C1C2CCN(CC2)C1Cc1ccc(O)cc1` (stereo not drawn), for the setting “at 10 µM”, the inhibition of ligand binding is 0% (inactive).
In the case of `O=C(O)c1ccc2c(c1)C1C(Cl)C(Sc3ccccc3[N+](=O)[O-])CC1C(c1cccc([N+](=O)[O-])c1)N2` (stereo not drawn), the inhibition of ligand binding (at 10 µM) was 0% (inactive).
Take `CC1(C)CC(CCNCc2ccc3c(c2)OCO3)(Cc2ccccc2)CCO1` (stereo not drawn): the inhibition of ligand binding (at 10 µM) was 0% (inactive).
Consider `NC(=O)c1ccc(N=Nc2c(O)[nH]c(=O)[nH]c2=O)cc1`, for which the inhibition of ligand binding is, setting by setting: (at 10 µM) 28% (inactive); (binding inhibition, at 0.1 µM) 14%.
